CDC25B CDK2 inh – human CDC25B-CDK2/CyclinA binding inhibition; P30305+P24941; HTRF CDC25B-CDK2/CyclinA binding, anti-His/anti-Flag; stronger effect = higher value; z-score (concentration not given with the values); 0.72% of 94,000 active; AID 1259370; in the data active = z-score above about 3.2
TAR Tat displ – HIV-1 TAR-Tat binding disruption; HIV-1 TAR RNA, Tat peptide displacement FRET; stronger effect = higher value; z-score (concentration not given with the values); 0.6% of 100,000 active; active = z-score of 3 or more in at least 2 runs
Numbers stand for hits; 0 = inactive; - = not tested or not shown. An excerpt weighted towards active compounds, which were near 0.9% of everything screened.

SMILES | CDC25B CDK2 inh | TAR Tat displ
CC1CCCN(C(=O)CS(=O)(=O)c2ccc3c(c2)S(=O)(=O)N=CN3)C1 (stereo not drawn) | - | 0
COc1ccc(C(=O)CSc2nccn(-c3ccc(OC)cc3)c2=O)cc1 | - | 0
COc1ccc(/C=C/c2nc(C#N)c(N3CC(C)OC(C)C3)o2)cc1OC (stereo not drawn) | 0 | 0
O=C(NCC1CCCO1)c1cccc(N2C(=O)CCS2(=O)=O)c1 (stereo not drawn) | 0 | 0
Cc1ccc2c(c1)N(CCO)/C(=C/c1sc3ccccc3[n+]1C)S2 | 0 | 0
Brc1ccc(C(c2c[nH]c3ccccc23)c2c[nH]c3ccccc23)s1 | 16 | -
Cc1c(C(=O)N2CCN(C3CCCCC3)CC2)sc2nc3n(c(=O)c12)CCCCC3 | - | 0
CC1=C(C#N)C(=O)NC(=O)/C1=C\c1ccc(-c2ccccc2)o1 | 0 | -
O=C(Nc1nn2c(-c3ccco3)nnc2s1)c1ccc(F)cc1 | 0 | 0
O=C1CCN(c2cc(Nc3ccc(C(=O)O)cc3)c3c4c(onc24)-c2ccccc2C3=O)CC1 | 0 | 27
CCOC(=O)c1sc(=S)n(-c2ccc(F)cc2F)c1N | - | 0
CCOC(=O)C1CCN(c2cc(NCCCC(=O)O)c3c4c(onc24)-c2ccccc2C3=O)CC1 | 14 | 24
CC1=C(C(=O)OCC2CCCO2)C(c2ccccc2C)C2=C(CC(C)(C)CC2=O)N1 (stereo not drawn) | 0 | 5
CC1C(=O)N2CCCc3cc(S(=O)(=O)N4CCc5ccccc5C4)cc1c32 (stereo not drawn) | - | 0
Cc1nc2nc(NC(=O)C3CCCCC3)nn2c(C)c1Cl | 0 | 0
COc1ccc2c3c([nH]c2c1)C(C)(C(=O)O)NCC3 (stereo not drawn) | 0 | 0
O=c1c(SCc2ccccc2F)nccn1-c1ccc(F)cc1 | - | 0
O=C(c1ccc(Br)cc1)C(O)c1c[nH]c2ccccc12 (stereo not drawn) | 0 | 0
CCOC(=O)C1CCCN(c2cc(NCCO)c3c4c(onc24)-c2ccccc2C3=O)C1 (stereo not drawn) | 0 | 8.8
CCOC(=O)c1cc(C#N)c(Oc2ccccc2)nc1C(F)(F)F | 22 | -
CSc1nc2c(c(=O)[nH]1)C(c1ccc(O)c(O)c1)CC(=O)N2 (stereo not drawn) | 0 | 17.7
Cc1cc(Nc2ccc(N(C)C)cc2)c2cccc(C)c2n1 | 0 | 22
Clc1ccc(-c2nnc(-c3ccccc3)o2)cc1 | 0 | 0
CC1CCN(C(=O)CSc2nc(-c3ccc(C(C)(C)C)cc3)nc3cc(=O)[nH]n23)CC1 | - | 0
Cn1c(C(=O)N2CCN(C(=O)c3ccco3)CC2)cc2c(=O)n(C)c3ccccc3c21 | 0 | 0
SMILES | CDC25B CDK2 inh | TAR Tat displ
Cc1csc2ncc(C(=O)N3c4ccc(F)cc4CCC3C)c(=O)n12 (stereo not drawn) | 0 | 0
COc1ccc(Br)cc1C1CC(=O)N2CN(c3ccccc3)CSC2=C1C#N (stereo not drawn) | 7.6 | 0
Cc1ccc2nc(NC3=NCN(CCN4CCOCC4)CN3)nc(C)c2c1 | 0 | 0
OCC1O[C@H]([S-])[C@@H](O)C(O)[C@@H]1O.[Au+] (stereo partly drawn) | 19.3 | -
CC1CC(C)CN(C(=O)c2cc(S(=O)(=O)N3CCc4ccccc43)cn2C)C1 (stereo not drawn) | 0 | 0
O=C(COC(=O)c1cccs1)c1ccc(Cl)cc1 | 16.9 | -
O=C(OC[C@H]1O[C@H](OC(=O)c2cc(O)c(O)c(OC(=O)c3cc(O)c(O)c(O)c3)c2)[C@H](OC(=O)c2cc(O)c(O)c(OC(=O)c3cc(O)c(O)c(O)c3)c2)[C@@H](OC(=O)c2cc(O)c(O)c(OC(=O)c3cc(O)c(O)c(O)c3)c2)[C@@H]1OC(=O)c1cc(O)c(O)c(OC(=O)c2cc(O)c(O)c(O)c2)c1)c1cc(O)c(O)c(OC(=O)c2cc(O)c(O)c(O)c2)c1 | - | 25.8
COC(=O)c1ccc(C2Nc3ccc(OC)cc3C3C=CCC32)cc1 (stereo not drawn) | 0 | 0
Cc1cnnn1-c1ccccc1 | 0 | -
Cc1ccc(CNC(=O)c2cnc3sc(N4CCCC4)nn3c2=O)o1 | - | 0
CCCC12CN3CC(CCC)(CN(C1)C3c1cc(Br)ccc1OC)C2=O (stereo not drawn) | 0 | 0
COC(=O)CCc1ccc(OCC(O)CNC(C)C)cc1 (stereo not drawn) | - | 0
O=C(NCC1CCCO1)c1cccc(N2C(=O)c3ccc([N+](=O)[O-])cc3C2=O)c1 (stereo not drawn) | 3.5 | -
C[n+]1cn(CC(O)COCC2CC=CCC2)c2ccccc21 (stereo not drawn) | 0 | -
COc1ccc(O)c(C2=NN3C(C2)c2ccccc2OC3c2ccncc2)c1 (stereo not drawn) | 0 | 0
c1ccc(C2Nc3cccc4cccc(c34)N2)cc1 | 0 | 10.3
CCn1c2ccccc2c2cc(CN3CCN(Cc4cccc(OC)c4)CC3)ccc21 | 6.7 | -
COc1ccc2c(c1)OCC(Cc1ccc(OC)c(OC(C)=O)c1)C2=O (stereo not drawn) | - | 0
O=C(COC(=O)c1ccco1)c1ccc(Cl)cc1 | 0 | -
Cc1ccc(-n2cc3c(=O)[nH]cnc3n2)cc1 | 0 | 0
CS(=O)(=O)N1CCc2cc(C(=O)NCc3ccco3)ccc21 | 0 | 14.5
CC(=O)C(C(C)=O)C1=C([N+](=O)[O-])C(=O)C(=O)c2ccccc21 | 3.5 | -
Cc1nc2c3ccccc3nc(SCc3cc(=O)n4cc(Br)ccc4n3)n2n1 | 0 | -
COc1cccc(C2NC(=O)c3c(sc4c3CCN(C)C4)N2)c1OC (stereo not drawn) | 0 | 0
Cc1ccc2c(c1)S/C(=C\c1sc3ccccc3[n+]1C)N2CCO | 0 | 7.9
SMILES | CDC25B CDK2 inh | TAR Tat displ
CC1=C(C#N)c2nc(N)c(C#N)c(C)c2/C1=C/c1ccc(-c2ccc(C(=O)O)c(Cl)c2)o1 | 5.1 | -
CCOC(=O)c1[nH]c2sc(C)c(C)c2c1N | 0 | 0
CN(C)c1c(C=C(C#N)C#N)cc(C=C(C#N)C#N)c(N(C)C)c1C#N | 0 | -
c1ccc2sc(Cc3nn[nH]n3)nc2c1 | 0 | 0
CCOC(=O)c1c(C)oc2c1c1c(c3ccccc32)OCN(CC2CCCO2)C1 (stereo not drawn) | 16.7 | 0
CCC(C)Cn1c(C)c2c(=O)n(-c3nc4ccccc4s3)[nH]c2cc1=O (stereo not drawn) | 0 | 0
COC(=O)C[C@H]1C2(C)CC34OC5(C)O[C@@]6([C@H](OC(C)=O)C(OC(C)=O)[C@]7(C)C(/C(=C(/O)C(C)C)C(=O)O[C@H]7c7ccoc7)[C@@]6(O5)[C@H](OC(C)=O)[C@@]3(O)C2OC(=O)C(C)C)[C@]14C (stereo partly drawn) | - | 0
CN1CCN(CC(=O)OCCN=C2NS(=O)(=O)c3ccccc32)CC1 | 0 | -
COc1ccc(OCC(=O)Nc2nn3c(-c4ccco4)nnc3s2)cc1 | 0 | 25
N#CC1=C2SCN(c3ccc(Cl)cc3)CN2C(=O)CC1c1cccs1 (stereo not drawn) | 6.3 | 0
N#CC1=C2SCN(c3cccc(Cl)c3)CN2C(=O)CC1c1cccc(F)c1 (stereo not drawn) | 8.39 | 0
CC(C)(C)c1nc2scc(-c3ccccc3)c2c(=O)o1 | 5.9 | 0
CC(=O)OC[C@H]1O[C@@H](OCc2ccccc2)[C@H](OC(C)=O)[C@@H](OC(C)=O)[C@@H]1OC(C)=O | 0 | -
CCCSc1nc2c(c(=O)[nH]1)C(c1cc(Br)ccc1OC)CC(=O)N2 (stereo not drawn) | 0 | 0
Cc1nc(N2CCC(C(=O)O)CC2)c2c(C)c(C)sc2n1 | - | 4.8
Cc1cc(Cl)cc(Cl)c1OCC(=O)Nc1ccc2oc(-c3ccncc3)nc2c1 | 0 | -
CC1CSc2ccc(S(=O)(=O)NCCc3ccco3)cc2NC1=O (stereo not drawn) | - | 0
CC1CCN(c2cc(NCCCC(=O)O)c3c4c(onc24)-c2ccccc2C3=O)CC1 | 0 | 0
O=S1(=O)NC(c2ccccc2Cl)Nc2ccccc21 (stereo not drawn) | - | 0

High-throughput results deposited in PubChem BioAssay by Center for Chemical Genomics, University of Michigan.
